Bioassay records (PubChem BioAssay)
TEAD-YAP inh: TEAD-YAP interaction inhibition, primary screen, TEAD-YAP interaction inhibitor project, luminescence, HEK-TIYL cells; TEAD-Gal4/YAP UAS-luciferase luminescence; inhibition, % at 9.12 µM; hit rate 1.4% among 640,000; AID 1259422, 2018; in the data active = inhibition above about 32%;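 note: 0% = median of test compound wells and 100% = reference inhibitor wells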
FBW7 act: FBW7 E3 ligase activators, primary screen, biochemical, AlphaScreen, human; F-box/WD repeat-containing protein 7 (Homo sapiens), Q969H0; AlphaScreen FBW7–phospho-cyclin E peptide binding, activator screen; normalized activity (activation), % at 26.1 µM; hit rate 0.13% among 650,000; in the data active = normalized activity above about 1.9%;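 note: purified mutant Fbw7 with reduced substrate affinity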
MITF inh: MITF inhibitors, primary screen, biochemical, AlphaScreen, human. Microphthalmia-associated transcription factor (Homo sapiens), O75030. hit rate 0.91% among 650,000. AlphaScreen MITF homodimerization, bead proximity signal. AID 1259374, 2018. inhibition, % at 2.6 µM; in the data active = inhibition above about 50%;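 note: 0% = vehicle wells with protein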
GPR151 activ: activators of human GPR151, primary screen, cell-based, PathHunter beta-arrestin, luminescence; G-protein coupled receptor 151 (Homo sapiens), Q8TDV0; PathHunter beta-arrestin GPR151 cells; activation, % at 11.2 µM; hit rate 1% among 650,000; AID 1508602, 2020; in the data active = activation above about 4.9%;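 note: 0% = median of compound wells and 100% = cells with positive control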
Target sequence (Q8TDV0 whole entry, looked up): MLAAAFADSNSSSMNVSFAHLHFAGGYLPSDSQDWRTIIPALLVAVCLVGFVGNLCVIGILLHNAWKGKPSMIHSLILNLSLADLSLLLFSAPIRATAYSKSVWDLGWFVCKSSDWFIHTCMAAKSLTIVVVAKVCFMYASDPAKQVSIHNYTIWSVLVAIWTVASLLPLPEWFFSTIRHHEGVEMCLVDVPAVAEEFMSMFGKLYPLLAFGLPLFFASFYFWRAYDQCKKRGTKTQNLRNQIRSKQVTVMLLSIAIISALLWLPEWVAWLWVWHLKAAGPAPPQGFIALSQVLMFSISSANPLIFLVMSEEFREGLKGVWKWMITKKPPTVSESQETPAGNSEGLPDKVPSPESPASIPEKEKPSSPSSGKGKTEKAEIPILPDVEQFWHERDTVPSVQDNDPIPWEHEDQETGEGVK
GPR151 conf act: GPR151 activators, triplicate retest, confirmation, cell-based, PathHunter beta-arrestin, luminescence. 6,700 tested, under 10 active. shares compounds with GPR151 activ. activation, % at 11.2 µM. GPR151 PathHunter beta-arrestin cells, 90 min; % of EA-reagent control over plate median;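 active = mean percent activation across replicates above the confirmation screen cutoff of 4.91%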
GPR119 counter: GPR119 activators in beta-arrestin cells, counter-screen for GPR151 activator project, cell-based, PathHunter beta-arrestin, luminescence, triplicate. shares compounds with GPR151 activ. 90 min; 0 = compound-well median, 100 = enzyme-acceptor control. activation, % at 11.2 µM. hit rate 0.3% among 6,700;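 active = mean percent activation in the counterscreen above 29.09%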;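 note: counterscreen on off-target GPR119 to flag nonselective hits from the GPR151 activator screen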
The depositor's hits bear a star; · = not tested or not shown. Hits are enriched below; roughly 3.5% of the tested compounds scored in any of these assays.

SMILES	TEAD-YAP inh	FBW7 act	MITF inh	GPR151 activ	GPR151 conf act	GPR119 counter
O=[N+]([O-])c1cccc(-c2csc(-c3ccc(O)cc3)n2)c1	-30.6	-0.2	2.0	-0.4	·	·
CCOC(=O)c1ccccc1NC(=O)CN(c1ccc(F)c(Cl)c1)S(C)(=O)=O	-14.6	-0.2	0.3	5.2*	0.4	9.8
OC1CCN(Cc2ccc3c(c2)CN(Cc2cc4ccccc4o2)CCO3)CC1	4.9	0.0	9.0	0.5	·	·
CCOC(=O)Nc1nnc(Cc2ccc(Cl)c(Cl)c2)s1	-0.3	0.0	14.7	5.8*	0.8	-3.6
CC1(CCc2ccccc2)NC(=O)NC1=O (stereo not drawn)	3.7	0.1	18.7	8.6*	0.8	11.8
CCCCN(C)S(=O)(=O)c1cc2c(cc1C)N(C(C)=O)CCO2	-1.6	-0.1	-3.4	6.2*	1.1	0.2
CN1CCN(c2cc(-c3cn[nH]c3)ccc2NC(=O)Cc2cccc(Cl)c2)CC1	-5.8	0.0	13.6	5.2*	6.6*	54.2*
Cc1cc(Oc2cc(NC(=O)c3nc4nc(-c5ccccc5)cc(C(F)(F)F)n4n3)cc([N+](=O)[O-])c2)cc(C(C)C)c1	6.8	-0.1	10.1	0.1	·	·
CC(C)(C)OC(=O)C1C(=O)CC(C)(O)C(C(=O)OC(C)(C)C)C1c1cccc(O)c1 (stereo not drawn)	4.0	0.4	10.2	-0.6	·	·
COc1cccc(C(=O)N=c2sc3cc(F)ccc3n2C)c1OC	66.5*	-0.2	-19.2	6.6*	0.4	10.4
O=C1NC(=S)NC(=O)C1=Cc1ccc(-c2ccc(N3CCCCC3)c([N+](=O)[O-])c2)o1	-51.3	-0.1	34.2	12.0*	-0.2	0.4
O=C(CCN1C(=O)c2ccccc2C1=O)N1CCOCCOCCOCCOCCOCC1	-2.5	-0.1	8.3	-0.4	·	·
COc1ccc(C(=O)Nc2ccnn2C2CCN(Cc3ccon3)CC2)cc1	14.3	-0.2	1.6	-0.7	·	·
Cc1cc(OCC(=O)NCc2ccc(F)cc2)ccc1Cl	2.0	0.0	6.6	6.1*	-0.7	-2.5
Cc1c(OC(C)C(=O)OC(C)C)ccc2c3c(c(=O)oc12)CCC3 (stereo not drawn)	-8.6	0.2	9.5	-0.2	·	·
Cn1c(=O)c2ccccc2n(C)c1=S	1.1	0.5	5.3	5.6*	-0.8	-4.5
CC1=NC2(CCN(S(C)(=O)=O)CC2)N=C1c1ccccc1	-5.1	-0.8	0.3	0.1	·	·
CCCCOc1ccc(/C=C/C(=O)Nc2ccccc2C(N)=O)cc1	-42.7	-0.1	-12.0	-0.1	·	·
O=C(CN1CCN(CC(=O)Nc2ccccc2F)CC1)Nc1cccc(F)c1	10.3	0.6	13.1	6.2*	1.0	2.6
CCOc1ccc(S(=O)(=O)N2CCN(c3cccc(C)c3C)CC2)c2cccnc12	-11.6	-0.1	3.2	-1.3	·	·
CC(=O)NNC(=O)c1ccc(Cl)cc1	-4.4	0.6	-1.0	0.3	·	·
COc1ccc(CCNC2CC(=O)N(c3ccccc3)C2=O)cc1 (stereo not drawn)	6.4	0.0	0.3	5.8*	-0.1	4.2
CCN1C=C\C(=C/C=C(/C=C/c2cc[n+](CC)cc2)c2cc[n+](CC)c3ccccc23)c2ccccc21	6.9	-0.2	0.8	-0.5	·	·
COc1ccc(-n2nc(C(=O)Nc3ccc(F)cc3Cl)c3ccccc3c2=O)cc1	-1.6	0.2	11.6	-0.2	·	·
CC(C)n1cnc2c(NCc3ccccc3)nc(-c3ccc(N4CCOCC4)nc3)nc21	4.5	0.1	3.2	-1.5	·	·
Cc1ccc(NS(=O)(=O)c2ccc3c(c2)OCCN3C)cc1C	20.2	-0.1	3.5	0.9	·	·
COc1ccc(C(=O)NNc2nc3ccc(C)cc3s2)c(OC)c1	-11.9	0.2	4.4	1.4	·	·
Cc1cc2ccccc2cc1Cn1c(-n2ccnc2)nc2c1c(=O)n(C)c(=O)n2C	5.5	0.0	1.6	1.1	·	·
CCN(CC)S(=O)(=O)c1ccc(N/N=C/c2ccc(O)c(OC)c2)nc1	-5.8	-0.1	7.5	1.6	·	·
